# From the supplement of paper PMC8728848
# Only a selection was taken, and the strongest signals are over-represented in it overall.
# Tests used:
# Test in all cases: glycan array binding signal (z-score within array); higher = stronger binding
# Details in all cases: glycan notation: IUPAC condensed, linker removed
# [1] = target: Gal3S(b1-4)[Fuc(a1-3)]GlcNAc
# Method in brief: (§1)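 Arrays were curated from the Consortium for Functional Glycomics database, 3228 in total, and kept only where the protein sequence was available. Binding is expressed as a within-array Z-score. This score was averaged across arrays of the same protein sequence at different concentrations or buffers and across linkers, and negative values can be read as non-binding.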
# GalNAc(b1-6)GalNAc = target: GalNAc(b1-6)GalNAc
# Method in brief: as §1
# [2] = target: GlcNAc(a1-4)Gal(b1-4)GalNAc
# Method in brief: as §1
# [3] = target: GlcNAc(a1-4)Gal(b1-4)GlcNAc(b1-3)Gal(b1-4)GlcNAc
# Method in brief: as §1
# [4] = target: GlcNAc(a1-4)Gal(b1-4)GlcNAc(b1-3)Gal(b1-4)GlcNAc(b1-3)Gal(b1-4)GlcNAc
# Method in brief: as §1
# [5] = target: GlcNAc(a1-4)Gal(b1-4)GlcNAc(b1-3)Gal(b1-4)[Fuc(a1-3)]GlcNAc(b1-3)Gal(b1-4)[Fuc(a1-3)]GlcNAc
# Method in brief: as §1
# [6] = target: GlcNAc(b1-2)[GlcNAc(b1-6)]Man(a1-6)[GlcNAc(b1-2)Man(a1-3)]Man(b1-4)GlcNAc(b1-4)GlcNAc
# Method in brief: as §1
# [7] = target: GlcNAc(b1-3)Gal(b1-4)GlcNAc(b1-2)Man(a1-3)[GlcNAc(b1-3)Gal(b1-4)GlcNAc(b1-2)Man(a1-6)]Man(b1-4)GlcNAc(b1-4)[Fuc(a1-6)]GlcNAc
# Method in brief: as §1
# [8] = target: GlcNAc(b1-3)Gal(b1-4)GlcNAc(b1-3)Gal(b1-4)GlcNAc(b1-2)Man(a1-3)[GlcNAc(b1-3)Gal(b1-4)GlcNAc(b1-3)Gal(b1-4)GlcNAc(b1-2)Man(a1-6)]Man(b1-4)GlcNAc(b1-4)[Fuc(a1-6)]GlcNAc
# Method in brief: as §1
# [9] = target: GlcNAc(b1-3)Gal(b1-4)GlcNAc(b1-3)Gal(b1-4)GlcNAc(b1-3)Gal(b1-4)GlcNAc(b1-3)Gal(b1-4)GlcNAc(b1-2)Man(a1-3)[GlcNAc(b1-3)Gal(b1-4)GlcNAc(b1-3)Gal(b1-4)GlcNAc(b1-3)Gal(b1-4)GlcNAc(b1-3)Gal(b1-4)GlcNAc(b1-2)Man(a1-6)]Man(b1-4)GlcNAc(b1-4)[Fuc(a1-6)]GlcNAc
# Method in brief: as §1
# [10] = target: GlcNAc(b1-3)Gal(b1-4)GlcNAc(b1-3)Gal(b1-4)GlcNAc(b1-3)GalNAc
# Method in brief: as §1
# GlcNAc(b1-4)GlcNAc = target: GlcNAc(b1-4)GlcNAc
# Method in brief: as §1
# [11] = target: Neu5Ac(a2-3)Gal(b1-3)GlcNAc(b1-2)Man
# Method in brief: as §1
# [12] = target: Neu5Ac(a2-3)Gal(b1-3)GlcNAc(b1-6)GalNAc
# Method in brief: as §1
# [13] = target: Neu5Ac(a2-3)Gal(b1-4)GlcNAc(b1-3)GalNAc
# Method in brief: as §1
# [14] = target: Neu5Ac(a2-3)Gal(b1-4)GlcNAc(b1-6)GalNAc
# Method in brief: as §1
# [15] = target: Neu5Ac(a2-3)Gal(b1-4)[Fuc(a1-3)]GlcNAc(b1-3)GalNAc
# Method in brief: as §1
# Neu5Ac(a2-3)GalNAc = target: Neu5Ac(a2-3)GalNAc
# Method in brief: as §1
# [16] = target: Neu5Ac(a2-6)Gal(b1-4)GlcNAc(b1-2)Man(a1-3)[Neu5Ac(a2-6)Gal(b1-4)GlcNAc(b1-2)Man(a1-6)]Man(b1-4)GlcNAc(b1-4)GlcNAc
# Method in brief: as §1
# [17] = target: Neu5Ac(a2-6)Gal(b1-4)GlcNAc(b1-3)[Neu5Ac(a2-6)Gal(b1-4)GlcNAc(b1-6)]GalNAc
# Method in brief: as §1
# [18] = target: Neu5Ac(a2-6)GalNAc(b1-4)GlcNAc6S
# Method in brief: as §1
# [19] = target: Neu5Ac(a2-8)Neu5Ac(a2-8)Neu5Ac
# Method in brief: as §1
# Neu5Ac(b2-6)GalNAc = target: Neu5Ac(b2-6)GalNAc
# Method in brief: as §1
# [20] = target: Neu5Gc(a2-3)Gal(b1-4)GlcNAc
# Method in brief: as §1
binder,measurement,setting,value
ClecSol-Fc (Cryptosporidium parvum) (protein) CPEGWISNGEKTRCFKLVTFDRPRTFSHGFKACNDLGGTEVETRRRNGSKETNEYPVTLASVYKLSDEEAIRRTLVEQGDIHKTANGCFVGLRKYAFFRYPPGWYWIDSGSPVSVRDSEINWTSSYNASWLLRFKFPFEKCGFFDIGGLGRRPCWLIDSELSCAVCGTVAYDSGGLNPNKYSELIKQTDEIISKEPKLDLPGYNNLNCTDAWENNLSVGLCQNVSNILDSAWSSYQSSLNFPSINFNWKEDSTNEGGDQVYHNSYLDLPRYKQKKTFYWDQDPGTIPALSDEMKLIGLSAQPTYHPLDRSSSGSFESDSTESGRANEERNDTLEEMIYKQSSDSIEDILVPVTKPIFSDYSSIGRNSGVEEVYSSNVSTISSKGVVFPNTTTSSDNDFTKNNPANSSKHTSTSTTTNTTTTTTRTTTTTTTTTTTTTTTTTTTTETTTTKKSTTATKNTTTT,glycan array binding signal (z-score),[1],0.021
same,glycan array binding signal (z-score),GalNAc(b1-6)GalNAc,-0.238
same,glycan array binding signal (z-score),[2],18.7
same,glycan array binding signal (z-score),[3],2.11
same,glycan array binding signal (z-score),[4],1.61
same,glycan array binding signal (z-score),[5],0.617
same,glycan array binding signal (z-score),[6],-0.117
same,glycan array binding signal (z-score),[7],0.693
same,glycan array binding signal (z-score),[8],-0.079
same,glycan array binding signal (z-score),[9],0.18
same,glycan array binding signal (z-score),[10],0.074
same,glycan array binding signal (z-score),GlcNAc(b1-4)GlcNAc,5.31
same,glycan array binding signal (z-score),[11],-0.101
same,glycan array binding signal (z-score),[12],-0.123
same,glycan array binding signal (z-score),[13],-0.229
same,glycan array binding signal (z-score),[14],-0.11
same,glycan array binding signal (z-score),[15],-0.101
same,glycan array binding signal (z-score),Neu5Ac(a2-3)GalNAc,0.005
same,glycan array binding signal (z-score),[16],-0.172
same,glycan array binding signal (z-score),[17],-0.216
same,glycan array binding signal (z-score),[18],-0.03
same,glycan array binding signal (z-score),[19],0.518
same,glycan array binding signal (z-score),Neu5Ac(b2-6)GalNAc,-0.003
same,glycan array binding signal (z-score),[20],-0.119
